Source: PubChem (The Scripps Research Institute Molecular Screening Center)
In the library only some 3.5% were active in any assay of this set; here they are far more common.
TEAD-YAP inh: TEAD-YAP interaction inhibition, primary screen, TEAD-YAP interaction inhibitor project, luminescence, HEK-TIYL cells; TEAD-Gal4/YAP UAS-luciferase luminescence; inhibition, % at 9.12 µM; actives 1.4% (n = 640,000); in the data active = inhibition above about 32%
FBW7 act: FBW7 E3 ligase activators, primary screen, biochemical, AlphaScreen, human; normalized activity (activation), % at 26.1 µM; AID 1259310, 2017; AlphaScreen FBW7–phospho-cyclin E peptide binding, activator screen; actives 0.13% (n = 650,000); in the data active = normalized activity above about 1.9%;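 note: purified mutant Fbw7 with reduced substrate affinity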
MITF primary: MITF inhibitors, primary screen, biochemical, AlphaScreen, human | Microphthalmia-associated transcription factor (Homo sapiens), O75030 | AlphaScreen MITF homodimerization, bead proximity signal | inhibition, % at 2.6 µM | actives 0.91% (n = 650,000); in the data active = inhibition above about 50%
Target sequence (O75030 whole entry, looked up): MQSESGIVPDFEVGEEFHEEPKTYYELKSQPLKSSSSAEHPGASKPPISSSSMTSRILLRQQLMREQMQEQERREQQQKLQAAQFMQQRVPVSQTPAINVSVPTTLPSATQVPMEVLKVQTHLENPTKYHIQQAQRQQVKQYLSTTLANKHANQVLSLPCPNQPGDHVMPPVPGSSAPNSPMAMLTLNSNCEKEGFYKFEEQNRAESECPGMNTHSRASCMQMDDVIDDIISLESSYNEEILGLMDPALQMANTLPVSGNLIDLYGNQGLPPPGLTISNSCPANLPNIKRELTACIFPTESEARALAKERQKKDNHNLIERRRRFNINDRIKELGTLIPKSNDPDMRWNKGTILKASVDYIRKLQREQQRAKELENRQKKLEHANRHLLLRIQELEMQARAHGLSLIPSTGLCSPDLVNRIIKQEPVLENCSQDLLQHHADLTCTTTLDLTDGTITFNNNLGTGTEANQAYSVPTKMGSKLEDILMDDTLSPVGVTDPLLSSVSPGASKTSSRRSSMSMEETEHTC
GPR151 ag: activators of human GPR151, primary screen, cell-based, PathHunter beta-arrestin, luminescence; G-protein coupled receptor 151 (Homo sapiens), Q8TDV0; PathHunter beta-arrestin GPR151 cells; activation, % at 11.2 µM; actives 1% (n = 650,000); AID 1508602, 2020; in the data active = activation above about 4.9%
GPR151 confirm: GPR151 activators, triplicate retest, confirmation, cell-based, PathHunter beta-arrestin, luminescence; 6,700 tested, under 10 active; GPR151 PathHunter beta-arrestin cells, 90 min; % of EA-reagent control over plate median; shares compounds with GPR151 ag; activation, % at 11.2 µM;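 active = mean percent activation across replicates above the confirmation screen cutoff of 4.91%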
GPR119 ag: GPR119 activators in beta-arrestin cells, counter-screen for GPR151 activator project, cell-based, PathHunter beta-arrestin, luminescence, triplicate | actives 0.3% (n = 6,700) | activation, % at 11.2 µM | AID 1508611, 2020 | shares compounds with GPR151 ag | 90 min; 0 = compound-well median, 100 = enzyme-acceptor control;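 active = mean percent activation in the counterscreen above 29.09%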;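 note: counterscreen on off-target GPR119 to flag nonselective hits from the GPR151 activator screen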
Numbers stand for hits; 0 = inactive; - = not tested or not shown; ! = repeats disagree.

SMILES	TEAD-YAP inh	FBW7 act	MITF primary	GPR151 ag	GPR151 confirm	GPR119 ag
Cc1ccc(N(CC(O)Cn2c3ccccc3c3ccccc32)S(=O)(=O)c2ccccc2)cc1 (centres undefined)	0	0	0	6.2	0	0
c1ccc(-n2cnc3c(Nc4ccc5c(c4)OCO5)nc(Nc4ccncn4)nc32)cc1	0	0	0	0	-	-
Cc1cccc(CC(SC#N)C(=O)OCCCl)c1 (centres undefined)	0	0	0	0	-	-
CCn1cc(CN2CCCC(CNC(=O)c3ccc(-c4ccccc4)cc3)C2)cn1 (centres undefined)	0	0	0	6.0	0	0
COc1ccccc1C(=O)Nc1ccc2c(C)cc(=O)oc2c1	0	0	0	17	0	0
COc1cccc(OC/C(O)=C(\C#N)c2nc3ccccc3[nH]2)c1	0	0	0	5.2	0	0
CCCCOc1ccc(C(=O)N/C(=C/c2ccc([N+](=O)[O-])cc2)C(N)=O)cc1	0	0	0	0	-	-
CC(=O)Nc1cc(-c2cccc(Br)c2)nn1-c1ccccc1	0	0	0	5.3	0	0
O=c1c2c(-c3ccccc3)csc2ncn1Cc1ccccc1	0	0	0	0	-	-
Cc1nn(-c2ccccn2)c2c1CCC2	0	0	0	0	-	-
O=C(N/N=C\c1ccccc1F)c1cnccn1	0	0	0	0	-	-
COCc1c(C(=O)N/N=C\c2ccccc2OC)nnn1-c1nonc1N	0	0	0	5.1	0	0
COC(=O)COc1ccc(/C=C(/C#N)c2ccc([N+](=O)[O-])cc2)cc1Br	0	0	0	7.2	0	0
NC(=O)NC(CC(=O)O)c1ccc(Cl)cc1 (centres undefined)	0	0	0	7.7	0	0
CN1C(C(=O)c2ccccc2)=C(N2CCCCC2)c2ccccc2S1(=O)=O	0	0	0	8.1	0	0
CCOc1ccc(CC(=O)NCCc2c(C)[nH]c3c(C)ccc(F)c23)cc1OCC	0	0	0	6.5	0	0
O=C(CN1Cc2ccccc2OC(c2ccccc2F)C1)N1CCCC1c1n[nH]c(=O)[nH]1 (centres undefined)	0	0	0	7.5	0	0
Cc1cc(C(=O)N/N=C/c2c(O)ccc3cc([N+](=O)[O-])ccc23)n[nH]1	0	0	0	0	-	-
CC(C)COC(=O)Nc1nc(CC(=O)N2CCN(c3ccc(F)cc3)CC2)cs1	0	0	0	0	-	-
CS(=O)(=O)N(CC(=O)N1CCN(c2ccc(F)cc2)CC1)Cc1ccc(Cl)cc1	0	0	0	0	-	-
c1cc(-c2ccc3cnc(Nc4ccc(-n5cnc(N6CCOCC6)n5)cc4)nc3c2)cs1	0	0	0	0	-	-
CC(C)c1[nH]nc2c1C(C(C)C)C(C#N)=C(N)O2 (centres undefined)	0	0	0	8.3	0	0
NCc1cccc(CNC(=O)c2c[nH]c3cc(-c4cn[nH]c4)ccc23)c1	0	0	0	5.1	0	0
COc1cc(CN2CCc3nnc(CCc4ccccc4)n3CC2)cc(OC)c1OC	0	0	0	7.1	0	0
COc1ccccc1-n1c(=S)sc2c(=O)n(-c3ccccc3)c(SCc3ccccc3F)nc21	0	0	0	0	-	-
SMILES	TEAD-YAP inh	FBW7 act	MITF primary	GPR151 ag	GPR151 confirm	GPR119 ag
CCCOc1cccc(C(=O)Nc2cc(-c3nc4ccccc4o3)ccc2C)c1	0	0	0	0	-	-
Cc1sc(NC(=O)CN(C(=O)Nc2cccc(Cl)c2)C2CCCC2)c(C(N)=O)c1C	0	0	0	0	-	-
COc1cccc(CN2CCc3nnc(CCNC(=O)C4CCCO4)n3CC2)c1 (centres undefined)	0	0	0	6.3	0	0
COc1ccc(-c2csc(N3N=C(C)C(N=Nc4ccc(C(N)=O)cc4)C3=O)n2)cc1 (centres undefined)	0	0	0	0	-	-
COc1ccc(OC)c(NC(=O)CCNS(=O)(=O)c2ccc3c(c2)oc(=O)n3C)c1	0	0	0	5.1	0	0
CC(=O)c1[nH]c(C)c(C(C)=O)c1C	0	0	0	0	-	-
O=c1cc(CO)oc(C(Nc2ccccn2)c2cccc(Cl)c2)c1O (centres undefined)	0	0	0	5.0	0	0
CCOC(=O)c1ccc(NC(=O)CSc2ccc(Br)cc2)cc1	0	0	0	7.9	0	0
CN1CCNC(=O)C1CC(=O)NCC(c1ccccc1)c1ccccc1 (centres undefined)	0	0	0	0	-	-
CC(=O)Nc1cnn(-c2ccc(C(=O)N(C)Cc3ccc(Oc4ccccc4)cc3)cc2)c1	0	0	0	8.4	0	0
O=C(O)c1ccc(/C=N/Nc2nc3ccccc3s2)cc1	0	0	0	0	-	-
Cc1ncc(CN2CCC(CO)(Cc3ccccc3C(F)(F)F)CC2)[nH]1	0	0	0	0	-	-
CC1=C(C(=O)Nc2ccccc2C)C(c2ccccc2)C(C#N)=C(SCC(=O)Nc2cc(C)ccc2C)N1 (centres undefined)	0	0	0	12	0	0
CCCNC(=O)c1ccc2nc(N3CCc4ccccc4C3)sc2c1	0	0	0	0	-	-
O=C(Nc1nc2ccc3ccccc3c2s1)c1ccc(Br)cc1	0	0	0	0	-	-
O=c1cc(CN2CCN(c3cccc(Cl)c3)CC2)occ1OCc1ccccc1	0	0	0	6.8	0	0
CC(C)n1cnc2c(NCCO)nc(NCc3ccc4c(c3)OCO4)nc21	0	0	0	0	-	-
Cc1cc2nc(-c3ccc(NC(=O)c4cccc([N+](=O)[O-])c4C)cc3)oc2cc1C	0	0	0	0	-	-
COC(=O)c1nsc(Cl)c1Cl	0	0	0	6.8	0	0
OCC1CCCN1c1cc(Nc2ccccc2)ncn1 (centres undefined)	0	0	0	0	-	-
Cn1ccnc1CN1CCCC(C(=O)Nc2cccc(-n3cnnn3)c2)C1 (centres undefined)	0	0	0	0	-	-
O=C(O)C1CCCN1C(=O)NC1CCCCC1 (centres undefined)	0	0	0	4.9	0	0
COc1ccc(CCNc2ccnc(-c3ccc(C(=O)NC4CC4)cc3)n2)cc1	33.2	0	0	5.5	0	0
O=C1NC2(CCCCCC2)Cc2ccccc21	0	0	0	7.9	0	0
